Test results published in PubChem BioAssay AID1159583 (ICCB-Longwood Screening Facility, Harvard Medical School, 2016).
Where “and” joins values, the source holds several entries; their conditions need not be identical. Equal entries are not always repeated. The whole screen tested about 300,000 compounds, of which about 310 (0.1%) were called active. Rule as the data show it: active = fluorescence inhibition mostly above about 23% (no sharp cut-off); inactive = mostly below about 17%. Many of the other results were omitted from the sample, so actives are more common in it than they were.

Assay: hypoxia reporter signal reduction in M. tuberculosis – fluorescence, absorbance growth readout, primary screen (AID 1159583)
Details: M. tuberculosis hypoxia-regulated fluorescent reporter, stronger effect = higher value, concentration not given here; growth inhibition: measured here: M. tuberculosis growth (absorbance)

Q: Which fluorescence inhibition does the source give for CCC(=NNC(C)=O)c1ccc(OC(F)F)cc1 here?
A: Its fluorescence inhibition is 18.5% (inactive).

Q: And the growth inhibition?
A: Its growth inhibition is -1.52%.

Q: For O=C1CC2c3c(cccc3CN1Cc1ccc(F)cc1)CC(O)C2O (stereo not given), which fluorescence inhibition is on record?
A: The fluorescence inhibition was 13.8% (inactive).

Q: What about the growth inhibition of the same compound?
A: The growth inhibition was 7.24%.

Q: For COc1ccc(C=NNc2c(Cl)cc(Cl)cc2Cl)cc1CN1CCOCC1, which fluorescence inhibition is on record?
A: The fluorescence inhibition was -4.05% (inactive).

Q: And the growth inhibition?
A: Its growth inhibition is 12.6%.

Q: For CC(C)(O)C1C2OC(=O)C1[C@]1(O)CC3O[C@]34C(=O)OC2[C@]14C (stereo not given in full) (tested in a mixture with another compound), which fluorescence inhibition is on record?
A: Its fluorescence inhibition is -0.0447% (inactive).

Q: What about the growth inhibition of the same compound?
A: Its growth inhibition is 5.86%.

Q: For COc1ccc(C=NNc2nc(=O)[nH]nc2C)cc1[N+](=O)[O-], which fluorescence inhibition is on record?
A: Its fluorescence inhibition is 5.04% (inactive).

Q: And the growth inhibition?
A: The growth inhibition was 5.94%.

Q: What does the source list for CCCC(=O)O[C@]1(C(=O)CCl)C(C)CC2C3CCC4=CC(=O)C=C[C@]4(C)[C@@]3(F)C(=O)C[C@@]21C (stereo not given in full)?
A: fluorescence inhibition: -12.7% (inactive); growth inhibition: 2.62%

Q: With COc1ccc2c(Cl)c(C(=O)NN=Cc3c(C)[nH]c4ccccc34)sc2c1 as the compound, how does the fluorescence inhibition read?
A: The fluorescence inhibition was 12.9% (inactive).

Q: What about the growth inhibition of the same compound?
A: Its growth inhibition is -1.23%.

Q: What does the source list for Cc1cc(C(=O)NN=Cc2ccc(-c3ccc([N+](=O)[O-])cc3C)o2)n[nH]1?
A: fluorescence inhibition: 5.18% (inactive); growth inhibition: 1.96%

Q: What does the source list for CN1C(=O)/C(=C/C=C2\SCCN2C)OC1=S?
A: fluorescence inhibition: -23.3% (inactive); growth inhibition: 5.47%

Q: For C#CCOCCOCCOCCNc1nc(N2CCN(C(=O)C(CCC(=O)O)n3cc(C(N)Cc4ccc(O)cc4)nn3)CC2)nc(N2CCN(C(=O)C(C(C)CC)n3cc(C(N)CO)nn3)CC2)n1 (stereo not given), which fluorescence inhibition is on record?
A: The fluorescence inhibition was 8.78% (inactive).

Q: And the growth inhibition?
A: The growth inhibition was 6.78%.

Q: With COc1ccc(C=NNc2nc3ccccc3[nH]2)c(OC)c1OC as the compound, how does the fluorescence inhibition read?
A: The fluorescence inhibition was 1.22% (inactive).

Q: And the growth inhibition?
A: The growth inhibition was -0.982%.

Q: For COc1ccc(C(=O)NN=C(c2ccccc2)c2ccccn2)cc1, which fluorescence inhibition is on record?
A: Its fluorescence inhibition is -1.57% (inactive).

Q: What about the growth inhibition of the same compound?
A: The growth inhibition was 6.08%.

Q: Which fluorescence inhibition does the source give for O=[N+]([O-])c1ccccc1NN=Cc1cccc(O)c1O here?
A: The fluorescence inhibition was 9.33% (inactive).

Q: And the growth inhibition?
A: The growth inhibition was 0.684%.

Q: With CSc1ccc(C=NNC(=O)CNc2ccc3ccccc3c2)cc1 as the compound, how does the fluorescence inhibition read?
A: The fluorescence inhibition was 3.37% (inactive).

Q: What about the growth inhibition of the same compound?
A: Its growth inhibition is -2.84%.

Q: For NC(=NOC(=O)c1ccc2c(c1)OCO2)c1ccc([N+](=O)[O-])cc1, which fluorescence inhibition is on record?
A: The fluorescence inhibition was 3.03% (inactive).

Q: What about the growth inhibition of the same compound?
A: Its growth inhibition is 4.61%.

Q: Which fluorescence inhibition does the source give for O=C(NN=Cc1c[nH]c2ccccc12)c1[nH]c2ccc(Br)cc2c1-c1ccccc1 here?
A: Its fluorescence inhibition is 4.24% (inactive).

Q: And the growth inhibition?
A: The growth inhibition was -6.01%.

Q: For O=C(NN=Cc1ccccn1)c1cc(-c2ccccc2Cl)n[nH]1, which fluorescence inhibition is on record?
A: Its fluorescence inhibition is 10.9% (inactive).

Q: And the growth inhibition?
A: The growth inhibition was 11.2%.

Q: For COc1ccc(OC)c(C=NNC(=O)c2[nH]ncc2Br)c1, which fluorescence inhibition is on record?
A: The fluorescence inhibition was 17.8% (inactive).

Q: What about the growth inhibition of the same compound?
A: Its growth inhibition is 3.99%.

Q: For CCN1CC2C3C(=O)N(Cc4ccccc4)C(=O)C3[C@](CC)(C1=O)N2C(=O)c1ccc(Br)cc1 (stereo not given in full), which fluorescence inhibition is on record?
A: The fluorescence inhibition was 6.17% (inactive).

Q: And the growth inhibition?
A: Its growth inhibition is 7.16%.

Q: With COc1cccc(CNC(=O)COC(=O)CN2C(=O)NC3(CCCCC3C)C2=O)c1 (stereo not given) as the compound, how does the fluorescence inhibition read?
A: Its fluorescence inhibition is -6.03% (inactive).

Q: And the growth inhibition?
A: The growth inhibition was 2.37%.

Q: For Cc1ccc(C(=O)ON=Cc2ccc3c(c2)OCO3)cc1, which fluorescence inhibition is on record?
A: The fluorescence inhibition was 2.14% (inactive).

Q: What about the growth inhibition of the same compound?
A: Its growth inhibition is 12.4%.

Q: Which results are given for O=C(NN=Cc1ccccc1)C(O)c1ccccc1 (stereo not given)?
A: fluorescence inhibition: -2.65% (inactive); growth inhibition: -6.95%

Q: Which results are given for OCC1OC(O)C(O)C1O (stereo not given)?
A: fluorescence inhibition: 1.54% (inactive); growth inhibition: -8.94%

Q: With CCOC(=O)C(=Cc1ccc(C)cc1)NC(=O)c1ccccc1 as the compound, how does the fluorescence inhibition read?
A: Its fluorescence inhibition is 1.97% (inactive).

Q: What about the growth inhibition of the same compound?
A: The growth inhibition was 2.94%.

Q: For CC=CC=CC(=O)Nc1cccc(C2=NOC3(C2)CC(C(N)=O)N(C(=O)c2ccccc2C(=O)c2ccccc2)C3)c1 (stereo not given), which fluorescence inhibition is on record?
A: Its fluorescence inhibition is -0.767% (inactive).

Q: And the growth inhibition?
A: The growth inhibition was 8.5%.

Q: With Cc1ccc(-c2c(C(=O)NN=Cc3ccc(C)o3)nnn2-c2nonc2N)cc1 as the compound, how does the fluorescence inhibition read?
A: Its fluorescence inhibition is 3.86% (inactive).

Q: What about the growth inhibition of the same compound?
A: Its growth inhibition is 8.97%.

Q: Which fluorescence inhibition does the source give for CN1CC2C3C(=O)N(C)C(=O)C3[C@](C)(C1=O)N2C(=O)c1ccc(Cl)c(Cl)c1 (stereo not given in full) here?
A: Its fluorescence inhibition is 18.2% (inactive).

Q: What about the growth inhibition of the same compound?
A: Its growth inhibition is 5.39%.

Q: Which results are given for Cc1ccccc1CN1C(Cc2ccccc2)COCCS1(=O)=O (stereo not given)?
A: fluorescence inhibition: 6.62% (inactive); growth inhibition: 4.01%

Q: What does the source list for O=C1NC(Cc2ccccc2)C(=O)N2C1C[C@]1(Br)c3ccccc3N(S(=O)(=O)c3ccccc3)C21 (stereo not given in full)?
A: fluorescence inhibition: 4.31% (inactive) and 12.8% (inactive); growth inhibition: 6.26% and 10.9%

Q: What does the source list for COC(=O)CSc1nc2ccccc2c(=O)n1Cc1ccccc1?
A: fluorescence inhibition: 5.85% (inactive); growth inhibition: 20.4%

Q: Which fluorescence inhibition does the source give for COc1ccc(C=NNC(=O)c2ccccc2OC)cc1COc1ccccc1[N+](=O)[O-] here?
A: Its fluorescence inhibition is 1.62% (inactive).

Q: And the growth inhibition?
A: The growth inhibition was -1.45%.

Q: For C/C(C=NNC(=O)c1ccncc1)=C\c1ccccc1, which fluorescence inhibition is on record?
A: Its fluorescence inhibition is 16.5% (inactive).

Q: And the growth inhibition?
A: Its growth inhibition is 7.43%.

Q: Which results are given for O=C(NC1CCCCC1)C1CC=CC2CCN(C3CCCCC3)C(=O)C21 (stereo not given)?
A: fluorescence inhibition: 8% (inactive); growth inhibition: 14.6%

Q: For CC(=NNC(=O)c1csc(C)c1C)c1ccco1, which fluorescence inhibition is on record?
A: The fluorescence inhibition was 12.3% (inactive).

Q: What about the growth inhibition of the same compound?
A: The growth inhibition was 18.1%.

Q: Which fluorescence inhibition does the source give for Cc1ccc(S(=O)(=O)NN=Cc2ccc(OC3CSC3)cc2)cc1 here?
A: Its fluorescence inhibition is -5.05% (inactive).

Q: What about the growth inhibition of the same compound?
A: The growth inhibition was 2.12%.

Q: Which fluorescence inhibition does the source give for CC(Oc1ccccc1[N+](=O)[O-])C(=O)NN=Cc1ccoc1 (stereo not given) here?
A: The fluorescence inhibition was -0.473% (inactive).

Q: And the growth inhibition?
A: Its growth inhibition is 0.98%.

Q: Which results are given for COc1cc(C=NNC(=S)NCc2ccccc2)ccc1OCC#N?
A: fluorescence inhibition: 8.67% (inactive); growth inhibition: 7.58%

Q: Which results are given for Oc1ccc(C=NNC(=S)Nc2cccnc2)c(O)c1O?
A: fluorescence inhibition: 19% (inactive); growth inhibition: 3.53%

Q: With CC(=NNC(=O)c1cc(-c2cccc([N+](=O)[O-])c2)n[nH]1)c1ccc(F)cc1 as the compound, how does the fluorescence inhibition read?
A: The fluorescence inhibition was 14.8% (inactive).

Q: And the growth inhibition?
A: The growth inhibition was -5.45%.

Q: Which results are given for CC(=NNC(=O)OC(C)(C)C)c1ccc(-n2ccnc2)cc1?
A: fluorescence inhibition: 11.1% (inactive); growth inhibition: 15.9%

Q: Which fluorescence inhibition does the source give for Nc1cnnc(NN=Cc2ccccc2)c1Cl here?
A: The fluorescence inhibition was 7.6% (inactive).

Q: What about the growth inhibition of the same compound?
A: Its growth inhibition is 4.96%.

Q: Which results are given for COc1cccc(C=NNc2ncnc3c2ncn3Cc2ccccc2)c1O?
A: fluorescence inhibition: 7.12% (inactive); growth inhibition: 2.3%

Q: For Cc1cc(C=NO)c(C)n1-c1ccccc1, which fluorescence inhibition is on record?
A: The fluorescence inhibition was 10.5% (inactive).

Q: What about the growth inhibition of the same compound?
A: Its growth inhibition is 1.78%.

Q: Which fluorescence inhibition does the source give for COC(=O)C1C[C@@]2(Br)c3ccccc3N(S(=O)(=O)c3ccccc3)C2N1C(=O)OC (stereo not given in full) here?
A: Its fluorescence inhibition is -0.203% (inactive).

Q: What about the growth inhibition of the same compound?
A: The growth inhibition was -1.54%.

Q: With Cc1ccc(C=NNC(=O)Nc2ccccc2)o1 as the compound, how does the fluorescence inhibition read?
A: The fluorescence inhibition was 14.8% (inactive).

Q: And the growth inhibition?
A: Its growth inhibition is 5.33%.
